In all, about 390,000 compounds went through this assay and about 930 (0.24%) were called active. Roughly 5% stayed inconclusive and do not appear here. Calls come from the whole dose curve; as a rule, active = well fitted activation curve with a large enough effect; inconclusive = small, poorly fitted or top-dose-only effect; inactive = no such curve, though single readings can be large or run the other way. What follows is part of a selection rich in actives, with near analogues and random picks from the rest. A call without a number means that no potency is given here.
test: qHTS for Suppressors of FUS Proteinopathy: Primary screen using FUS-linked yeast assay; note: nearly all actives have a fitted effect of over 55% in size; conditions: S. cerevisiae FUS-expressing, OD600, 24 h; Potency: growth rescue; series mostly up to 76.6 µM
From the text: Several widespread neurodegenerative diseases, including Alzheimer disease, Huntington disease, Frontotemporal Lobar Degeneration (FTLD) and Amyotrophic Lateral Sclerosis (ALS), share a common pathological feature, namely accumulation of specific protein aggregates in diseased tissue. These diseases which is associated with protein misfolding (proteinopathies) have become increasingly problematic as the population ages and life expectancies are extended. Most proteinopathies are currently incurable, a situation confounded by the fact that the basis of neurodegeneration is generally poorly understood. There exists urgent and significant need to find therapeutics that can inhibit the toxicity associated with protein aggregation. A novel approach to understand the underlying mechanisms of neurodegenerative diseases has recently emerged in which the disease conditions are modeled in the yeast (Saccharomyces cerevisiae), a tractable eukaryotic organism with conserved protein quality control mechanisms. Yeast offers quick and reliable genetic manipulations and can be easily tailored to high-throughput screening (HTS).
For this project, a yeast model of the FUS proteinopathies (a spectrum of neurodegenerative diseases that include ALS and a subtype of FTLD) was generated and employed. The cytoplasmic accumulation of the DNA/RNA-binding protein FUS (also known as TLS) is causative to both familial and sporadic forms of ALS and FTLD. This yeast model recapitulates neuronal pathology by showing severe cytotoxicity associated with cytoplasmic accumulation of FUS aggregates and a specific interaction between FUS and TDP-43, another ALS-associated protein. […] Specifically, the cellular accumulation of misfolded FUS that disrupts RNA homeostasis in both yeast and higher eukaryotes. This model was validated to be suitable for quantitative HTS (qHTS) use for finding genetic or chemical factors that restore growth. […] Identified compounds that inhibits FUS-yeast toxicity is flagged, re-acquired, and validated for further investigation and optimization.
NIH Chemical Genomics Center [NCGC]
NIH Molecular Libraries Probe Production Centers Network [MLPCN]
Assay Submitter (PI): Frank Shewmaker PhD, Uniformed Services University of the Health Sciences
Compound CP55940 was used as the positive control. Column 1 was treated with CP55940 titration from 92uM (final concentration, 1:2 dilution), while Column 2 was treated with top dose 92uM. Columns 3 and 4 were treated with DMSO only as negative control to assess background and noise signal.
Four hundred fifty microliter of cultured yeast (in 20mL rich medium) provided by Dr. Shewmaker lab was incubated at 30C at 99% humidity for 3hr. The culture was then spun down at 4000rpm for 5min and the cell pellet was resuspended in 2mL of Sdmin Media + ALU(330) + 2.5% Raffinose. One hundred microliter of the suspension was added to 900uL of water and OD of the solution was obtained. Twenty mL of responding medium (provided by Shewmaker lab) + 2.5% raffinose was added to ensure cell density of 0.1; the solution was incubated overnight. Working cell solution (FUS-yeast in Sdmi + Sdmi + 1X ALU + 2% galactose media) was prepared (final OD at 0.005) and 3uL was dispensed in a 1536-well Aurora high based clear bottom assay plates. Controls and library compounds (at various final concentrations from 40uM to 0.32uM) were added using a 1536-well pin array using the Kalypsys pin-tool. The plates were then incubated for 24hrs in a cell-culture incubator (30C; 99% humidity). Absorbance at 600nm was then read using the PerkinElmer ViewLux plate reader.
Potency is the fitted concentration of half-maximal effect.

Row | SMILES | Potency
1 | CCc1ccc(S(=O)(=O)c2nnn3c2nc(NCc2ccccc2OC)c2cc(Cl)ccc23)cc1 | inactive
2 | Cc1c(NC(=O)Cc2ccccc2)cccc1-c1nc2cccnc2s1 | inactive
3 | COc1ccccc1CNC(=O)Cn1nc(C)c2nn(-c3ccc(Cl)cc3)c(C)c2c1=O | inactive
4 | CCN(Cc1ccccc1)S(=O)(=O)c1ccc2c(c1)CCCN2C(C)=O | inactive
5 | CCN(CC)S(=O)(=O)c1ccc2c(c1)N(CC(=O)NCC(C)c1ccccc1)C(=O)CO2 (configuration not stated) | inactive
6 | CCc1ccccc1NC(=O)CSc1nnc(-c2ccccc2)c(-c2ccccc2)n1 | inactive
7 | CN(c1ccccc1)S(=O)(=O)c1ccc(NC(=O)COc2ccccc2)cc1 | inactive
8 | CCN1C(=O)[C@H]2[C@@H](c3ccc(-c4ccc(OC)cc4)cc3)N[C@@](Cc3ccccc3)(C(=O)OC)[C@H]2C1=O | inactive
9 | CC1C(=O)Nc2ccc(S(=O)(=O)N3CCN(c4ccccc4F)CC3)cc2NC1=O (configuration not stated) | inactive
10 | CCOc1ccc(Nc2c(S(=O)(=O)c3ccccc3)cnc3ccccc23)cc1 | inactive
11 | Cc1cc(/C=N/NC(N)=O)c(C)n1C1CCCCC1 | 22.4 µM (active)
12 | CN(C)S(=O)(=O)c1cccc(NC(=O)COC(=O)C2(c3ccccc3F)CCCC2)c1 | inactive
13 | Cc1ccc(NC(=O)c2nc(S(=O)(=O)Cc3cccc(C)c3)ncc2Cl)cc1 | inactive
14 | CCCn1c(C)cc(/C=C(\C#N)C(=O)OCC(=O)Nc2cc(OC)c(OC)c(OC)c2)c1C | inactive
15 | Cc1cccc(-n2ncc(C(=O)N3CCc4ccccc4C3)c2C2CCN(C(=O)OC(C)(C)C)CC2)c1 | inactive
16 | CC(C)(C)c1ccc(S(=O)(=O)Nc2ccc(O)c(Sc3nc4ccccc4s3)c2)cc1 | inactive
17 | Cc1ccc(Cl)cc1-n1ncc2c(N3CCC(C(N)=O)CC3)ncnc21 | inactive
18 | O=C(NCc1ccccc1)c1cccc(NC(=O)N2CCSc3ncccc32)c1 | inactive
19 | CCN1C(=O)[C@H]2[C@@H](c3ccc(SC4CCCCC4)c(OC)c3)N[C@@](Cc3ccccc3)(C(=O)OC)[C@H]2C1=O | inactive

Row | SMILES | Potency
20 | CCOC(=O)N1CCN(C(=O)C[C@H]2C[C@@]3(C(=O)OC)C(=C[C@H](C(C)(C)C)O[C@@H]3C)N(Cc3ccc(Cl)cc3Cl)C2=O)CC1 | 6.31 µM (active)
21 | N#C/C(=C\c1cccc(F)c1)c1nc(-c2cc3c(ccc4ccccc43)oc2=O)cs1 | inactive
22 | CC(C)c1ccc(NC(=O)c2ccc3c(O)c(S(=O)(=O)c4ccccc4)c(=O)[nH]c3c2)cc1 | inactive
23 | CCOC(=O)C1=C(C)NC(SC)=NC1c1ccccc1 (configuration not stated) | inactive
24 | CCOc1cc(C2C(C(=O)c3ccco3)=C(O)C(=O)N2Cc2ccccc2)ccc1O (configuration not stated) | inactive
25 | COc1ccc(C2C(=O)N(C3CCCCCC3)CC(=O)N2CCc2ccc(Cl)cc2)cc1OC (configuration not stated) | inactive
26 | COc1ccc(NC(=O)C2=CC(c3ccc(OC)c(OC)c3)=NS(=O)(=O)N2C)cc1 | 31.6 µM (active)
27 | CCOCCCn1c(SCC(=O)Nc2ccc(CC)cc2)nc2ccccc2c1=O | inactive
28 | O=C(C[C@H]1C/C=C\C[C@@H](NC(=O)OCC2c3ccccc3-c3ccccc32)C(=O)O[C@@H](c2ccccc2)CNC1=O)N[C@H](CO)Cc1ccccc1 | 35.5 µM (active)
29 | CCOC(=O)C1=C(C)NC2=C(C(=O)CC(C)(C)C2)C1c1ccsc1 (configuration not stated) | inactive
30 | CC(=O)c1sc(N2C(=O)c3oc4ccccc4c(=O)c3C2c2ccc(C)cc2)nc1C (configuration not stated) | inactive
31 | COc1ccc(C2=NN(C(=O)CSc3nc(=O)n4ccc(C)cc4n3)C(c3ccc(C)cc3)C2)cc1 (configuration not stated) | inactive
32 | Cc1ccc(CNC(=O)CSC2=Nc3ccccc3C3=NC(C)C(=O)N23)cc1 (configuration not stated) | inactive
33 | CC(C)(C)c1ccc(C(=O)Nc2ccc3c(c2)CCCN3C(=O)c2cccs2)cc1 | inactive
34 | Cc1cccc(NC(=O)CSc2nnc(CNC(=O)c3cccc(C)c3)n2-c2ccccc2)c1 | inactive
35 | Cc1ccc(N2C(=O)C3N=NN(CC(=O)N4N=C(c5cccc6ccccc56)CC4c4ccccc4)C3C2=O)cc1 (configuration not stated) | 14.1 µM (active)
36 | CCOC(=O)C1=C(C)Nc2sc(C(=O)c3ccc(Br)cc3)c(N)c2C1c1ccc(C(=O)OC)cc1 (configuration not stated) | 31.6 µM (active)
37 | Cc1onc(-c2ccc(F)cc2F)c1C(=O)Nc1cccc(C(F)(F)F)c1 | inactive
38 | CON(C)S(=O)(=O)c1ccc2c(c1)NC(=O)C1CCCN21 (configuration not stated) | 28.2 µM (active)

Row | SMILES | Potency
39 | CC(NC(=O)c1cc(Sc2ccc(F)cc2F)nc2ccccc12)c1ccccc1 (configuration not stated) | inactive
40 | CCN(CCCNC(=O)c1cc2c(=O)n(CC)c3ccccc3c2s1)Cc1ccccc1 | inactive
41 | Cc1ccc(Cl)cc1N(C)C(=O)C1CCCN(c2ncnc3onc(-c4ccc(F)cc4)c23)C1 (configuration not stated) | inactive
42 | COc1ccc(C2=NS(=O)(=O)N(C)C(C(=O)NC(C)c3ccccc3)=C2)cc1 (configuration not stated) | inactive
43 | CCN(C(=O)COC(=O)CCOc1cccc(C)c1)c1c(N)n(Cc2ccccc2)c(=O)[nH]c1=O | inactive
44 | COc1ccc(OCCCn2c(C)nc3cc(C)c(C)cc32)cc1 | inactive
45 | Cc1ccc(NC(=O)C2CCN(S(=O)(=O)c3cc(-c4noc(C)n4)ccc3C)CC2)c(C)c1 | inactive
46 | COc1ccc(N2CCN(S(=O)(=O)c3ccc4c(c3)NC(=O)C(C)C(=O)N4)CC2)cc1 (configuration not stated) | inactive
47 | Cc1ccccc1C(=O)Nc1nnc(S(=O)(=O)N(C)c2ccc(Cl)cc2)s1 | inactive
48 | Cc1cc(C(=O)Nc2cccc(C(F)(F)F)c2)c2c(C)nn(-c3cccc(F)c3)c2n1 | inactive
49 | CCC1CCCCN1C(=O)Cn1c(=O)n(CCCCCC(=O)NCc2ccccc2)c(=O)c2sccc21 (configuration not stated) | inactive
50 | O=C(CN1CCOCC1)Nc1c(Cl)cc(Cl)cc1Cl | inactive
51 | COC(=O)c1cc2occc2n1Cc1nc(-c2ccc(C)cc2)oc1C | inactive
52 | Cc1ccc(Cl)cc1NC(=O)CCC(=O)N1CC(C)Sc2ccccc21 (configuration not stated) | inactive
53 | CCOC(=O)c1c(NC(C)=O)c2c3c(sc2n1Cc1c(C)cc(C)cc1C)CCCC3 | inactive
54 | Cc1cccc(CSc2nc3ccncc3n2CC(=O)N(C)C2CCCCC2)c1 | inactive
55 | COc1ccc(NC(=O)NC(C)c2c(-n3cccc3)sc(C)c2C)cc1OC (configuration not stated) | inactive
56 | CN(C)S(=O)(=O)c1cccc(NC(=O)COc2ccc3ccccc3c2)c1 | 22.4 µM (active)
57 | CC(C)c1ccc(S(=O)(=O)Nc2ccc(O)c(Sc3nc4ccccc4s3)c2)cc1 | inactive
